DT40 TDP1 CPT: growth inhibition of DT40 Tdp1-/-;hTDP1 cells with camptothecin (screen for TDP1 inhibitors). chicken DT40 Tdp1-/-;hTDP1 cells + 20 nM CPT, ATP luminescence, 48 h. Potency, µM (titrated, usually from 46.2 µM), for inactives: top-dose activity change, negative = growth inhibition, actives largely listed as inhibitors. hit rate 12% among 420,000. AID 686979; further: potency means the concentration at half of the fitted maximal effect; nearly all actives have a fitted effect of over 55% in size
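Chicken DT40 Tdp1-/- cells stably complemented with human TDP1 were seeded at 400 cells/well in medium containing 20 nM camptothecin, exposed to pin-transferred compounds, and grown at 37 °C for at least 48 hr. Viability was read as ATP luminescence.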
DT40 TDP1 no CPT: qHTS for Inhibitors of human tyrosyl-DNA phosphodiesterase 1 (TDP1): qHTS in cells in absence of CPT. DT40 Tdp1-/- hTDP1 cells, no CPT, ATP luminescence, 48 h. Potency, µM (top dose mostly 46.2 µM), for the others: at the top dose activity change, negative = growth inhibition, hits mostly inhibitors. hit rate 15% among 420,000; further: potency means the concentration at half of the fitted maximal effect; nearly all actives have a fitted effect of over 55% in size
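Compound effects on proliferation are scored in DT40 Tdp1-/-;hTDP1 cells in the absence of CPT. ATP levels (CellTiter-Glo luminescence) are recorded after a ≥48 hr, 37 °C incubation.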
Gal4-VP16 FLuc: counter-screen for ROR gamma inhibitors: Gal4-VP16 reporter | hit rate 3.5% among 310,000 | Drosophila S2 Gal4-VP16 UAS-luciferase, luminescence, 20 h | Potency, µM (highest dose often 53.6 µM), for inactives: at the top dose activity, negative = inhibition, usual class: inhibitors;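 further: Gal4-VP16 expression switched on by copper sulfate through the metallothionein promoter; potency means the concentration at half of the fitted maximal effect; nearly all actives have a fitted effect of over 50% in size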
IL-1B inflam inh: inflammasome signaling inhibition, IL-1 beta readout; hit rate 4.7% among 360,000; activity change, % at 57.5 µM; AID 743279; THP-1 LPS/ATP IL-1B secretion, AlphaLISA, 16 h; stronger effect = lower value; in the data active means activity change below about -50%; inconclusive means mostly about -30% to -49%
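THP-1 cells pretreated 1 hr with compounds (up to 57.5 uM final), then stimulated with LPS (250 ng/mL final) plus ATP (1.25 mM final); secreted IL-1B measured by AlphaLISA after 16 hr, decreased signal indicating inhibition.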
RORgamma inh: inhibitors of mouse ROR gamma transcriptional activity. Drosophila S2 Gal4-RORgamma UAS-luciferase reporter, 20 h. AID 2551. P51450. hit rate 5.4% among 310,000. Potency, µM (highest dose often 53.6 µM), for the others: top-dose activity change, negative = inhibition, actives largely listed as inhibitors; further: potency means the concentration at half of the fitted maximal effect; nearly all actives have a fitted effect of over 60% in size
Target sequence (P51450 whole entry, looked up, the tested form may be a part): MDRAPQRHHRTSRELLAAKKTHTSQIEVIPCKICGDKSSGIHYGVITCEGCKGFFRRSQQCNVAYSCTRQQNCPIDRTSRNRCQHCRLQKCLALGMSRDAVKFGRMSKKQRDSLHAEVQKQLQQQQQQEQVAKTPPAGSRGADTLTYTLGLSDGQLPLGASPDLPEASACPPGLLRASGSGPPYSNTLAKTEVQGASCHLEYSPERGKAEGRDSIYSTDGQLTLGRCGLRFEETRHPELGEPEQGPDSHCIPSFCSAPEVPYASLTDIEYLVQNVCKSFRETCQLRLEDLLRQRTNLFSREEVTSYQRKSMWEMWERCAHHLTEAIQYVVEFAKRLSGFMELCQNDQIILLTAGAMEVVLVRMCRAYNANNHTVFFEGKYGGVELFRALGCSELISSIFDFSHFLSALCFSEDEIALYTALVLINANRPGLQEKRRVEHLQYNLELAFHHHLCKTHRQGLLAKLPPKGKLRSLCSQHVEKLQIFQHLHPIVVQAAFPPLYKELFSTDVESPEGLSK
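Stable Schneider cell line, Gal4 DNA-binding domain fused to ROR gamma, UAS-luciferase. Cmpd 1 hr RT → CuSO4 700 uM final → 20 hr RT → luciferase reagent 10 min → luminescence.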
LDHA block: LDHA (human) enzyme inhibition; P00338; purified LDHA, NADH/diaphorase-resazurin fluorescence; stronger effect = lower value; activity change, % (values are at about 110 or 230 µM); hit rate 0.15% among 480,000; AID 1347041; in the data active means activity change below about -30%; inconclusive means mostly about -25% to -30%;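 further: plate controls were DMSO wells for no effect and wells without enzyme for full effect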
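Human LDH5 at 2 nM final in Tris HCl pH 7.4 with 0.06 mM NADH and 0.2 mM pyruvate, reacted 5 minutes at room temperature. Remaining NADH coupled via diaphorase/resazurin; resorufin fluorescence read at 0 and 20 minutes, normalized to enzyme-free and DMSO wells.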
Starred values were filed as active, the others as inactive; ? = inconclusive; . = no result given. Rows were chosen to be rich in hits. Some 18% of all compounds tested hit in one or more screens of this group. Unless noted, the call rests on the fitted dose curve; in most records, active means well fitted curve in the direction sought with a large enough effect; inconclusive means small, poorly fitted or top-dose-only effect, or another doubt; inactive means no such curve, though single readings can be large; an effect the other way counts as inactive or inconclusive. Unless noted, on the % scale 0 is the no-effect control and ±100 the full control effect.

SMILES | DT40 TDP1 CPT | DT40 TDP1 no CPT | Gal4-VP16 FLuc | IL-1B inflam inh | RORgamma inh | LDHA block
CCOC(=O)Cn1c(=N)n(CCOc2ccc(OC)cc2)c2ccccc21 | -14% | -10% | 2% | ? | 3% | 0
COc1ccccc1Nc1nc(NCc2ccco2)c2ccccc2n1 | ? | 21µM* | ? | . | 12% | 5
COc1cc2c(cc1OC)C(COc1ccc(F)cc1)N(C(C)=O)CC2 (stereo unspecified) | -15% | 0% | -4% | -10 | -1% | 1
CS(=O)(=O)Nc1cccc(NC(=O)c2ccc(-c3ccc(F)c(F)c3)c3ccoc23)c1 | ? | ? | . | ? | . | -7
CN(C)c1ccc(NC(=O)c2ccc3c(c2)NC(=O)CS3)cc1 | . | . | . | . | . | 0
Cc1cc(Cl)ccc1NC(=S)NCc1ccc(F)cc1 | 3% | ? | 7.1µM* | -56* | 6.3µM* | -6
Cc1oc(-c2ccccc2)nc1Cn1cnc(C#N)n1 | . | . | . | . | . | 12
Cc1ccc(Cl)cc1-n1ncc2c(=O)n(CC(N)=O)cnc21 | . | . | . | . | . | 1
CSc1ccc(N2CCN(CCCNC(=O)Nc3ccccc3F)CC2)cc1 | ? | ? | -11% | -22 | -7% | -12
O=C(CSC1=Nc2ccccc2N=C(c2ccc(F)cc2)C1)NCc1ccc(Cl)cc1 | 21µM* | ? | . | . | . | -2
O=C(NC1CCCC1)C1C(c2ccccc2)=Nc2ccccc2N1C(=O)c1cc(Cl)cc(Cl)c1 (stereo unspecified) | 18µM* | 29µM* | . | 2 | . | -7
O=C(Cn1cnc(S(=O)(=O)N2CCOCC2)c1)Nc1cccc(-c2ccno2)c1 | . | . | . | . | . | -4
COc1cc(C2C(=O)N(C3CCCCC3)CC(=O)N2Cc2ccc(C)cc2)ccc1OC(C)C (stereo unspecified) | ? | ? | . | . | . | -4
COc1ccc(-c2nc(CSCC(=O)NCc3ccc4c(c3)OCO4)c(C)o2)cc1OC | ? | ? | 3% | -20 | 45% | -1
Cn1cnc2c1c(=O)n(CCCSCc1ccc(Br)cc1)c(=O)n2C | . | . | . | . | . | -17
CC(C)C1OC(CCc2ccccc2)Cc2[nH][nH]c(=O)c21 (stereo unspecified) | -23% | 23µM* | . | -7 | . | 1
COc1cccc(CNc2ncc(C(=O)Nc3cc(OC)c(OC)c(OC)c3)c(C)n2)c1 | 8.2µM* | 9.2µM* | 7% | 26 | 19% | -1
CC(C)C(=O)NCCCc1ccccc1 | 9% | -8% | -6% | -5 | 1% | -7
O=C(NC1CCCCC1)C(c1ccc(F)cc1)N(Cc1cccs1)C(=O)CN1C(=O)c2ccccc2S1(=O)=O (stereo unspecified) | 16µM* | 16µM* | -15% | 40 | -41% | -6
Cc1ccc(NC(=O)C(C)C)cc1C | . | . | . | . | . | -1
O=C(c1ccco1)N1N=C(c2ccc(Cl)cc2)CC1(O)C(F)(F)F (stereo unspecified) | ? | ? | 5.6µM* | ? | ? | -6
COc1ccc(C2CC(O)(c3ccccc3)Oc3cc(OC)c(OC)c(OC)c32)cc1 (stereo unspecified) | ? | ? | ? | 0 | -16% | 18
CCOc1ccc(/C(O)=C2\C(=O)C(=O)N(Cc3ccco3)C2c2ccccc2)cc1Cl (stereo unspecified) | . | . | . | . | . | 7
Cc1ccc(NC(=O)CN(Cc2ccccc2)S(=O)(=O)c2ccc3nc(C)sc3c2)c(C)c1 | ? | ? | . | . | . | -14
Cc1ccc(-n2c(-c3cnccn3)n[nH]c2=S)c(Br)c1 | ? | 9% | -26% | 49 | 7.9µM* | -1
SMILES | DT40 TDP1 CPT | DT40 TDP1 no CPT | Gal4-VP16 FLuc | IL-1B inflam inh | RORgamma inh | LDHA block
COc1ccccc1N1CCN(C(=O)CCNS(=O)(=O)c2cc(Br)cnc2N)CC1 | 18µM* | ? | -3% | 2 | 13% | 0
N#CC1=C(SCC(=O)Nc2ccc3ccccc3c2)NC(=O)CC1c1ccccc1F (stereo unspecified) | . | . | . | . | . | 6
Cc1nn(-c2ccccc2)c2c1C(c1ccc([N+](=O)[O-])cc1)C(C#N)=C(N)O2 (stereo unspecified) | 15µM* | ? | -10% | -12 | 30% | 0
CN(CC1COc2ccccc2O1)C(=S)Nc1ccccc1 (stereo unspecified) | 5% | -3% | . | -24 | . | -3
Cc1ccc(-n2cc(CCCCCCCCC(=O)O)nn2)cc1 | -2% | 9% | -7% | 6 | 16% | -3
CCOc1ccc2[nH]c(=O)c(CN(CCN3CCCC3)C(=S)Nc3ccccc3OC)cc2c1 | -29% | -19% | -4% | -62* | 2% | 3
CC(NC(=O)COC(=O)c1ccc([N+](=O)[O-])s1)c1ccccc1 (stereo unspecified) | ? | -5% | -25% | 0 | 11µM* | 11
O=C(NC1CCCCC1)C1Cc2ccccc2CN1S(=O)(=O)c1ccc(F)cc1 (stereo unspecified) | -7% | ? | -3% | 1 | ? | -1
CC[C@]12c3[nH]c4ccc(Cl)cc4c3CCN1C(=O)[C@@H](CC(=O)NCCC1=CCCCC1)C[C@@H]2C(=O)N1CCN(C(=O)C2CC2)CC1 | ? | 26µM* | . | -13 | . | -3
COc1ccc(O)c(C2=Nc3ccccc3N=C(c3ccccc3)C2)c1 | 23µM* | 18µM* | -11% | 17 | 0% | -10
O=C(Nc1cccc2ncccc12)c1ccc2c(c1)OCCO2 | -26% | -24% | 5% | -14 | ? | -1
CC(NCC(C#N)CCC#N)c1cccc(Br)c1 (stereo unspecified) | . | . | . | . | . | 12
Cc1nc2ccc(S(=O)(=O)N(CC(=O)N3CCCCC3)Cc3ccccc3)cc2s1 | . | . | . | . | . | 0
CC(=O)Nc1cccc(C(C)NC(=O)NC(c2ccc(Cl)cc2)C(C)C)c1 (stereo unspecified) | . | . | . | . | . | -4
CC/C(=N\NC(=S)Nc1cc(C)ccc1C)c1ccc(OC(F)F)cc1 | ? | 16µM* | -100% | 0 | ? | 2
CCN(CC)S(=O)(=O)c1ccc2oc(C(=O)NCc3ccc(F)cc3)c(C)c2c1 | 13µM* | 13µM* | 5% | ? | -1% | -2
Cc1cccc(N2CCN(C(=O)CN3C(=O)C4CC=CCC4C3=O)CC2)c1C (stereo unspecified) | -24% | ? | -9% | 19 | ? | -4
Cc1cc(C(=O)Nc2ccc(N3CCCC3)c(Cl)c2)ccc1[N+](=O)[O-] | ? | 18µM* | -2% | . | ? | -6
CCOC(=O)C1CCN(C(=O)c2cccc(S(=O)(=O)N3c4ccccc4CC3C)c2)CC1 (stereo unspecified) | ? | ? | . | 4 | . | -2
O=C(Cn1nc(C(=O)O)c2ccccc2c1=O)NC(c1ccccc1)c1ccccc1 | . | . | . | . | . | -1
